# Results reported in PubChem BioAssay (NCI).
# This is part of a sample that, as a whole, favours compounds with a hit. Of some 83,000 tested, about 20% had one in any assay.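 Interpretation: 100, growth as untreated; towards 0, rising growth inhibition; 0, no net growth; 0 to -100, cell death. Compounds scoring below 10 were considered active.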 Unmarked numbers belong to inactive results. Calls of active or inactive are those of the source.
# Legend:
# Assay in all cases: NCI-60 one-dose screen, 48 h (100 = growth as untreated, 0 = no growth, -100 = all killed)
# Settings in all cases: 10 µM unless noted
# NCI-H23 lung = test system: NCI-H23 lung
# NCI-H226 lung = test system: NCI-H226 lung
# NCI-H322M lung = test system: NCI-H322M lung
# HOP-62 NSCLC = test system: HOP-62 NSCLC
# NCI-H460 lung = test system: NCI-H460 lung
# HOP-92 NSCLC = test system: HOP-92 NSCLC
# NCI-H522 lung = test system: NCI-H522 lung
# A549/ATCC NSCLC = test system: A549/ATCC NSCLC
# 786-0 renal = test system: 786-0 renal
# COLO 205 colon = test system: COLO 205 colon
# DU-145 prostate = test system: DU-145 prostate
# K-562 leukemia = test system: K-562 leukemia
# MALME-3M melanoma = test system: MALME-3M melanoma
# MDA-MB-231 breast = test system: MDA-MB-231 breast
# RXF 393 renal = test system: RXF 393 renal
# SF-268 CNS = test system: SF-268 CNS
# SF-295 CNS = test system: SF-295 CNS
# SF-539 CNS = test system: SF-539 CNS
# UACC-257 melanoma = test system: UACC-257 melanoma
# M14 melanoma = test system: M14 melanoma
SMILES,growth (NCI-H23 lung),growth (NCI-H226 lung),growth (NCI-H322M lung),growth (HOP-62 NSCLC),growth (NCI-H460 lung),growth (HOP-92 NSCLC),growth (NCI-H522 lung),growth (A549/ATCC NSCLC),growth (786-0 renal),growth (COLO 205 colon),growth (DU-145 prostate),growth (K-562 leukemia),growth (MALME-3M melanoma),growth (MDA-MB-231 breast),growth (RXF 393 renal),growth (SF-268 CNS),growth (SF-295 CNS),growth (SF-539 CNS),growth (UACC-257 melanoma),growth (M14 melanoma)
Cn1c2c(c3ccc(-c4ccn[nH]4)cc3c1=O)C(=O)c1ccccc1-2,25.3%,0.642% (active),87.3%,17.2%,1.75% (active),79.3%,48.8%,8.44% (active),12.3%,53.8%,15.9%,17.7%,55.8%,86.9%,91.5%,40.8%,20.5%,37.3%,103%,48.6%
Cc1ccc(CS/C(=C\c2ccc([N+](=O)[O-])cc2)C(=O)c2ccc(F)cc2)cc1,57.2%,67%,103%,83.4%,82.3%,96.2%,-5.69% (active),85%,76.9%,54.2%,91.2%,-0.821% (active),83.7%,60.5%,100%,74.6%,79.2%,98.1%,93.3%,40.8%
CCN1CCC[C@H]1c1cc(O)c2c(c1OC)C[C@H]1C[C@H]3[C@H](N)C(=O)C(C(N)=O)=C(O)[C@@]3(O)C(=O)C1=C2O,-16.7% (active),1.47% (active),-2.43% (active),-12% (active),2.84% (active),-3.43% (active),-21.4% (active),6.12% (active),3.89% (active),-18.7% (active),1.87% (active),3.76% (active),-16.5% (active),-6.79% (active),-40.4% (active),2.64% (active),0.93% (active),-21% (active),-14.1% (active),-38.8% (active)
C=C1C(=O)O[C@H]2[C@H]1CC/C(COC(=O)/C=C/c1cccnc1)=C\CC[C@@]1(C)O[C@@H]21,56.2%,38.5%,93.6%,72.4%,77.4%,19.1%,-43.5% (active),61.8%,2.95% (active),-46% (active),13.1%,6.99% (active),-35.9% (active),38.7%,-9.04% (active),57.6%,84.4%,6.08% (active),28.9%,26.3%
CC[C@]12C=CCN3CC[C@@]4(c5cc(NC(=O)CCC(=O)O[C@H]6CC[C@H]7[C@@H]8CC[C@H]9CC(=O)CC[C@]9(C)[C@H]8CC[C@]67C)c(OC)cc5N(C)[C@H]4[C@@](O)(C(=O)OC)[C@@H]1OC(C)=O)[C@@H]32,89.7%,70.9%,99%,95.6%,64.5%,52.4%,63.6%,56.7%,74.7%,69.1%,86.8%,41.7%,77.7%,83%,66.2%,74.3%,68.4%,74.1%,94.5%,67.5%
CC(C)(C#N)c1cc(F)cc(C(=O)Nc2cc(Nc3ncccc3-c3ncnc4nc[nH]c34)ccc2F)c1,16.8%,41.3%,53.3%,44.9%,30.5%,-0.389% (active),7.73% (active),42.1%,63%,6.56% (active),56.1%,5.97% (active),-28.4% (active),22.4%,34.1%,60.6%,46.1%,20.8%,23.7%,5.28% (active)
C#C[C@@]1(O)[C@@H](CO)O[C@@H](n2cnc3c(-c4ccccc4)ncnc32)[C@@H]1O,101%,104%,104%,110%,112%,105%,94.8%,94.1%,98.8%,109%,109%,105%,103%,126%,122%,99%,97.7%,108%,117%,97.8%
